Test results taken from PubChem BioAssay AID504803 (The Scripps Research Institute Molecular Screening Center, 2011).
Among all 340,000 compounds or so, about 1,700 (0.5%) were called active. The sample as a whole holds a higher share of actives than the screen did. A number with no mark means an inactive call. Rule as the data show it: active = inhibition above about 36%; inactive = the rest.

Each compound was assayed against Serine protease HTRA1 (Homo sapiens) (UniProt Q92743) (assay: inhibition of human HTRA1 peptidase – biochemical, fluorescence polarization, HTS, primary screen (AID 504803;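 also: 0% = enzyme with DMSO and 100% = wells lacking enzyme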)). Conditions: recombinant HTRA1, FP-rhodamine activity-based probe, at 5.96 µM, stronger effect = higher value.
Serine protease HTRA1 (Homo sapiens), sequence (Q92743 whole entry, looked up): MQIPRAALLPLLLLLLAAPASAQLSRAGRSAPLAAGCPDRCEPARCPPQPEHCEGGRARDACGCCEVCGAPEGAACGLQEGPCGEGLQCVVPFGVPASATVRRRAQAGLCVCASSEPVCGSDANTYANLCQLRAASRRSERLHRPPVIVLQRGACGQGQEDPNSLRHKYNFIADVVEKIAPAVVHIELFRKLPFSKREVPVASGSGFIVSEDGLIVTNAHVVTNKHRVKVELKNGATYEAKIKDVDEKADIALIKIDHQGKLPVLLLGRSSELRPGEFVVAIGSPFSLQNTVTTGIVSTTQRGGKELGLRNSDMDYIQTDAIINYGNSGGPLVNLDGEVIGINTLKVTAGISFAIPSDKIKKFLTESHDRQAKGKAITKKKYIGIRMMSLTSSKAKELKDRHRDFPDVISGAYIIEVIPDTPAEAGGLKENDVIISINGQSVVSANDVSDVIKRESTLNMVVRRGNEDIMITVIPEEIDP

Row | Compound | inhibition
1 | Cc1ccc(/C=N/NC(=O)Cn2nc(C)c(Br)c2C)o1 | -6.04%
2 | CNC(=O)c1ccc(CN(C)C(=O)c2cc(C3CC3)nc3c2cnn3C(C)C)cc1 | -4.2%
3 | COc1ccc(-c2cnc3c(c2)C(=O)N([C@H](C)CO)C[C@@H](C)[C@H](CN(C)Cc2ccccc2)O3)cc1 | -5.18%
4 | C[C@H](CO)N1C[C@H](C)[C@@H](CN(C)C(=O)c2cccc(F)c2)Oc2cc(-c3cncnc3)ccc2S1(=O)=O | 2.58%
5 | O=C(NCc1ccccc1)C1CNCC(C(=O)NCc2ccccc2)C1 (stereo not drawn) | 0.67%
6 | CCc1cccc(CC)c1N1C(=O)CC(Sc2ccccc2N)C1=O (stereo not drawn) | 2.44%
7 | COc1c(O)cc2oc(-c3ccc(O)c(O)c3)cc(=O)c2c1O | 25.7%
8 | CCC(CO)Oc1cc(NC(=O)c2cccc3ccccc23)c2ncn(C(C)C)c2c1 (stereo not drawn) | -25%
9 | O=C(O)c1ccc(N/N=C/c2cn(-c3ccccc3)nc2-c2cccs2)cc1 | -11.3%
10 | COc1ccc(/C=C/C(=O)c2cc(Br)ccc(=O)c2O)cc1 | 61% (active)
11 | Cc1ccc(CN2CCN(c3ncccn3)CC2)c(C)c1 | -5.09%
12 | Cc1ccc(Nc2nc(Cl)c(C=O)s2)cc1 | -8.62%
13 | N#C/C(=C\c1ccc(O)c(O)c1)C(=O)NCc1ccccc1 | 59.1% (active)
14 | COc1ccc(CN2C(=O)C(CC(=O)NCCCCc3ccccc3)CC(C(=O)N3CCOCC3)=C2C)cc1 (stereo not drawn) | 5.2%
15 | C=C(C)CNC(=S)N/N=C/c1ccccc1OCC(=O)O | 4.14%
16 | COc1ccc(C(=O)Nc2cccc(/C=C(/CCC(=O)O)c3nc4ccccc4s3)c2)cc1 | -96.2%
17 | C[C@@H]1CCCCO[C@H](CN(C)Cc2ccccc2)[C@@H](C)CN([C@H](C)CO)C(=O)c2cc(NS(=O)(=O)c3ccc(Cl)cc3)ccc2O1 | -17.9%
18 | O=C(Nc1ccc(OC(F)(F)F)cc1)c1ccc2c(c1)no[n+]2[O-] | 42.3% (active)
19 | COc1cc(C=NC2CCCCC2)ccc1O | 0.85%
20 | Nc1cccc(OCCCCCOc2cccc(N)c2)c1 | 3.94%
21 | Cc1ccn(CC(=O)NC2CCCN(Cc3ccccc3F)C2)n1 (stereo not drawn) | 0.25%
22 | Cc1cc(/C=N/Nc2ccc([N+](=O)[O-])cn2)c(C)n1-c1cccc(C(=O)O)c1 | 40.5% (active)

Row | Compound | inhibition
23 | C[C@H]1Cn2cnc(C(=O)N[C@H](C)c3ccccc3)c2C(=O)N1 | 6.34%
24 | COc1ccc(C(=O)c2oc3ccc(Br)cc3c2NC(C)=O)cc1 | -1.73%
25 | Cc1ccc(S(=O)(=O)NCCC(=O)OCC(=O)N(C)c2ccccc2)cc1 | 5.9%
26 | C[C@H]1CN([C@@H](C)CO)C(=O)CCCn2cc(nn2)CO[C@@H]1CN(C)S(=O)(=O)c1cccs1 | 4.51%
27 | CCCc1cc(-c2n[nH]c(=S)n2Cc2ccccc2)cs1 | -3.06%
28 | c1ccc(CSc2nnc(-c3ccco3)c(-c3ccco3)n2)cc1 | 42.8% (active)
29 | O=C1[C@H]2[C@@H](c3ccc(C(F)(F)F)cc3)N[C@]3(CCCN(Cc4ccc(Br)cc4)C3=O)[C@H]2C(=O)N1Cc1ccccc1 | -35.1%
30 | COc1ncnc2c1ncn2CCCNCCN1CCOCC1 | 0.71%
31 | Cc1ccc(-c2ccc(CN3C(C(C)C)C(=O)N(Cc4cn(CCC5OCCO5)nn4)CCS3(=O)=O)cc2)cc1 (stereo not drawn) | -29.6%
32 | COc1ccc(N2CCN(C3CC(=O)N(c4ccc5c(c4)OCCO5)C3=O)CC2)cc1 (stereo not drawn) | 4.17%
33 | O=[N+]([O-])c1ccc(C(S(=O)(=O)Cc2ccccc2)S(=O)(=O)Cc2ccccc2)cc1 | -1.31%
34 | CC(CC(=O)N1CCN(c2ccccc2)CC1)c1ccccc1 (stereo not drawn) | -0.5%
35 | O=C(NCCN1CCOCC1)c1ccc2c(c1)N(Cc1cccc(Cl)c1)C(=O)c1ccccc1S2(=O)=O | -8.45%
36 | N#CC1(Nc2ccc3c4c(cccc24)CC3)CCCCC1 | 33.2%
37 | CSc1ncnc2c1ncn2CCCNCc1cccs1 | 3.07%
38 | Cc1ccc(NC(=O)c2ccco2)cc1 | 1.31%
39 | CCOc1c2ccc(C(=O)NCc3ccc(OC(F)(F)F)cc3)cc2nn1C | -3.97%
40 | Cc1noc(C)c1S(=O)(=O)N(C)C[C@H]1OCCCC[C@@H](C)Oc2ccc(NC(=O)CCCN(C)C)cc2C(=O)N([C@H](C)CO)C[C@@H]1C | 1.73%
41 | Cc1ccc(-c2ccc(CN3C(C)C(=O)N(Cc4cn(CCC5OCCCO5)nn4)CCS3(=O)=O)cc2)cc1 (stereo not drawn) | -6.77%
42 | Nc1nonc1-n1nnc(C(=O)N/N=C/c2c[nH]c3ccccc23)c1-c1ccccc1 | -3.11%
43 | Cc1[nH]c2ccccc2c1C(=O)C(=O)NCc1nnnn1-c1cccc(F)c1 | 7.28%
44 | CCCCN1CC(C)(C)[C@H](CC(=O)Nc2ccc(Br)cc2)C1=O | -7.94%

Row | Compound | inhibition
45 | CC(C)/C=N/NC(=O)c1cc(Br)ccc1O | 6.13%
46 | O=C1c2ccccc2C(=O)c2c1cccc2N1CCN(Cc2ccccc2)CC1 | 62% (active)
47 | CC(C)C1CCN(C(=O)C2CCC(=O)N(C3CCCCCC3)C2)CC1 (stereo not drawn) | 4.4%
48 | N#Cc1ccc(OCC(=O)Nc2nc(-c3ccccn3)cs2)cc1 | 19.1%
49 | CCCCCNC(=O)C1c2ccccc2Oc2ccccc21 | 0.55%
50 | Oc1ccc(C2Nc3cccc4cccc(c34)N2)cc1 | 22.9%
51 | O=c1ccc2c(-c3ccccc3S(=O)(=O)O)c3ccc(O)c(O)c3oc-2c1O | 37.8% (active)
52 | CCC(CO)Oc1cc(NC(=O)c2ccc(Cl)cc2)c2ncn(C(C)C)c2c1 (stereo not drawn) | 6.4%
53 | O=C(N/N=C\c1cccnc1)c1cc(-c2ccccc2)nc2c(Cl)cccc12 | -44%
54 | O=C(NCCc1cccc(F)c1)C1CC(O)CN1C(=O)Nc1ccccc1 (stereo not drawn) | 0.16%
55 | CN1c2ccc(C=O)c3c(C=O)ccc(c23)N(C)C1(C)C | 53.2% (active)
56 | CCOC(=O)C1=C(O)/C(=C/c2cc(C)n(-c3ccccc3)c2C)N=C1C | 20.9%
57 | C#CCN(C[C@@H]1[C@@H](OC(=O)NC2CC2)[C@@H](OC(=O)NC2CC2)Cn2c(=O)ccc(=O)n21)S(=O)(=O)c1ccc(C)cc1 | -1.46%
58 | CCc1nc2c(=O)[nH]cnc2o1 | 5.91%
59 | O=C1CSC(=S)N1/N=C/c1ccc(O)c([N+](=O)[O-])c1 | 13.7%
60 | COc1cc(OC)c(C(=O)Nc2ccc(N(C)C)cc2)cc1OC | 5.76%
61 | NC(=O)NC(=O)C(OC(=O)CCNS(=O)(=O)c1ccccc1)c1ccccc1 (stereo not drawn) | 36.7% (active)
62 | N#Cc1ccsc1NC(=O)CN1CCN(S(=O)(=O)c2cc(Cl)ccc2Cl)CC1 | -36.8%
63 | Cc1cc(Nc2ccccc2)n(C(=O)c2ccc(N)cc2)n1 | -10.8%
64 | Cc1cccc(N2CCN(C(=O)c3ccccc3NC(=O)C3CCCCC3C(=O)O)CC2)c1 (stereo not drawn) | 2.87%
65 | O=C(Nc1sc2c(c1-c1nc3ccccc3[nH]1)CCCC2)C1CC1 | 3.75%
66 | CCN(CC)CCN(C(=O)c1ccc2c(c1)CCCC2)c1nc2c(OC)cccc2s1 | -19.6%

Row | Compound | inhibition
67 | Cc1cc(C(=O)COC(=O)C2CC2)c(C)n1-c1ccc(F)cc1 | 4.47%
68 | Cc1cc(C(=O)N/N=C/c2ccc(O)c([N+](=O)[O-])c2)c(C)n1-c1ccc(F)cc1 | 45.1% (active)
69 | C[C@@H]1CN([C@H](C)CO)C(=O)CCCn2nncc2CO[C@@H]1CN(C)C(=O)OCc1ccccc1 | -3.03%
70 | COc1ccccc1-c1n[nH]nc1C1=CC(=O)CC(C)(C)C1 | 3.87%
71 | Nc1ccc(Nc2ccccc2)cc1 | 69% (active)
72 | C[C@H]1CN([C@@H](C)CO)C(=O)CCCn2cc(nn2)CO[C@@H]1CN(C)S(=O)(=O)c1ccc(-c2ccccc2)cc1 | -3.19%
73 | COc1cnc(-c2ccccn2)nc1Oc1ccc(C(C)(C)C)cc1 | 56.8% (active)
74 | CC(C)=C1SC(N2CCN(c3cccc(C)c3)CC2)=NC1=O | -3.36%
75 | CSc1ncnc2c1ncn2CCCNCc1ccco1 | 8.47%
76 | O=C(c1ccccc1)N1CCN(c2cc(-c3ccccc3)nc3cc(-c4cccc(Cl)c4)nn23)CC1 | -11.5%
77 | COc1cc(C)cc(CN2CCC(Cc3ccccc3)CC2)c1O | 4.82%
78 | CC(=O)N1CCN(c2ccc(NCc3ccc(C(C)C)cc3)cc2)CC1 | 59.2% (active)
79 | O=[N+]([O-])c1cc(Cl)cc(/C=N/NC(=S)Nc2cc(S(=O)(=O)N3CCOCC3)ccc2Cl)c1O | 45.7% (active)
80 | COc1ccc(-c2ccc3[nH]c4c(c3c2)CCN2C[C@H]3[C@H](C)ON(C)[C@H]3C[C@@H]42)cc1 | 6.55%
81 | COc1cc(C)c(CN2CCN(C(=O)CCC(=O)c3ccc(C)s3)CC2)cc1OC | 6.95%
82 | CCOC(=O)c1c(NC(=O)COC(=O)c2ccc(S(=O)(=O)C(F)F)cc2)sc(C(=O)N(C)C)c1C | -16.1%
83 | S=C(NCc1ccco1)NCc1ccccc1Cl | -12.8%
84 | O=C(COC(=O)/C=C/c1cccc(Cl)c1)NCCc1ccccc1 | 4.91%
85 | Cc1cc2c3ccccc3[nH]c(=O)n2n1 | -0.09%
86 | O=Nc1c(O)cc(O)c2ccccc12 | 42.4% (active)
87 | Oc1c(CN2CCCC2)cc(COCc2ccccc2)c2cccnc12 | 49.2% (active)
88 | Cc1ccc(NS(=O)(=O)c2ccc(N/N=C/c3ccccc3OCC(=O)O)c([N+](=O)[O-])c2)c(C)c1 | 37.7% (active)
